Source: PubChem BioAssay (National Center for Advancing Translational Sciences (NCATS))
POLB inh: inhibitors of human DNA polymerase beta | P06746 | Pol beta primer extension/strand displacement, fluorescence kinetic | Potency, µM (top dose mostly 114 µM), inactives show top-dose activity change, negative = inhibition, actives largely listed as inhibitors | hit rate 1.3% among 340,000; also: potency is read from the fitted curve at half-maximal effect; % is scaled to controls: 0 for no effect and ±100 for the full control effect
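Kinetic readout of DNA synthesis with strand displacement by Pol beta. Compound and 10 nM enzyme sit 15 min at room temperature; 50 nM substrate starts the reaction, read immediately and at 10 min.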
FEN1 inhibitor: blocks human flap endonuclease 1 | AID 588795 | Recombinant FEN1 flap cleavage, fluorescence, 15 min | Potency, µM (titrated, usually from 114 µM), without a hit: at the highest dose activity change, negative = inhibition, actives largely listed as inhibitors | P39748 | hit rate 0.35% among 390,000; also: potency is read from the fitted curve at half-maximal effect; % is scaled to controls: 0 for no effect and ±100 for the full control effect; nearly all actives have a fitted effect of over 65% in size
Target sequence (P39748 whole entry, looked up): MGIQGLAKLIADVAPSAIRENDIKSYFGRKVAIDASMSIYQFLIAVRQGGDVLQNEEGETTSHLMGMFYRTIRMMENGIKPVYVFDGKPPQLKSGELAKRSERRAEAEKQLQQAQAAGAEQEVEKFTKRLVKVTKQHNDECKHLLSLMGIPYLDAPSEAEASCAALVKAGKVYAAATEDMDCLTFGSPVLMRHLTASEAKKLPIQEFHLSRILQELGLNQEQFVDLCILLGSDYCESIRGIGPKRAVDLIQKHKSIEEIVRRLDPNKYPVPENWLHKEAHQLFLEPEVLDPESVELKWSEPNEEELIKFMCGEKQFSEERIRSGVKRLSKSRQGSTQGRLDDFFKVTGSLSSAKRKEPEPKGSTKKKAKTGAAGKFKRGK
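Potency values derive from four-parameter Hill fits of normalized qHTS data. The reaction used 10 nM FEN1 preincubated 15 min at room temperature with compound, then 50 nM DNA substrate, read at 0 and 15 min.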
WRN inhibitor: blocks human WRN helicase. Potency, µM (titrated, usually from 114 µM), inactives show top-dose activity change, negative = inhibition, hits mostly inhibitors. WRN helicase unwinding, fluorescent forked duplex, kinetic. AID 651768. hit rate 0.46% among 360,000. Q14191; also: potency is read from the fitted curve at half-maximal effect; % is scaled to controls: 0 for no effect and ±100 for the full control effect; nearly all actives have a fitted effect of over 55% in size
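WRN at 20 nM final was preincubated with compound for 15 min at room temperature; reaction started with 100 nM forked duplex oligonucleotide carrying fluorophore and quencher plus 2 mM ATP (final). Unwinding followed kinetically by red fluorescence (ex 525/em 598 nm).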
POLI inh: blocks human DNA polymerase iota activity; Potency, µM (titrated, usually from 115 µM), without a hit: top-dose activity, negative = inhibition, actives largely listed as inhibitors; Pol iota fluorescent replication assay, 10 min; hit rate 1% among 390,000; AID 588590; also: potency is read from the fitted curve at half-maximal effect
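Fluorescent replication assay read twice, at 0 min and 10 min after adding 50 nM (final) substrate. Enzyme (10 nM) and compounds were first incubated 15 min at room temperature; enzyme-free buffer wells were negative controls.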
Pol eta inh-1: inhibitors of human DNA polymerase eta. Potency, µM (series often up to 114 µM), without a hit: top-dose activity change, negative = inhibition, hits mostly inhibitors. recombinant Pol eta, fluorescent DNA replication assay. hit rate 1.2% among 390,000. Q9Y253; also: potency is read from the fitted curve at half-maximal effect; % is scaled to controls: 0 for no effect and ±100 for the full control effect
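Pol eta (10 nM) was preincubated with compounds for 15 min at room temperature, after which fluorescent replication substrate (50 nM final) was added to start the reaction. Fluorescence was read kinetically at 0 and 10 min.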
Pol kappa inh-1: DNA polymerase kappa (human) inhibition; Q9UBT6; purified Pol kappa, fluorescent DNA synthesis assay, 10 min; Potency, µM (titrated, usually from 107 µM), for the others: top-dose activity, negative = inhibition, hits mostly inhibitors; hit rate 0.53% among 400,000; AID 588579; also: potency is read from the fitted curve at half-maximal effect; % is scaled to controls: 0 for no effect and ±100 for the full control effect
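Pol kappa 10 nM + cpd, 15 min RT; start w/ substrate 50 nM final; fluorescence kinetic read, 0 and 10 min. Neg ctrl: buffer, no enzyme.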
GALK confirm: galactokinase (human) inhibition, confirmation. purified GALK, Kinase-Glo ATP depletion luminescence. shares compounds with Pol eta inh-1. Potency, µM (doses to about 115 µM), without a hit: at the highest dose activity, negative = inhibition, hits mostly inhibitors. hit rate 70% among 150
Target sequence (P51570 whole entry, looked up): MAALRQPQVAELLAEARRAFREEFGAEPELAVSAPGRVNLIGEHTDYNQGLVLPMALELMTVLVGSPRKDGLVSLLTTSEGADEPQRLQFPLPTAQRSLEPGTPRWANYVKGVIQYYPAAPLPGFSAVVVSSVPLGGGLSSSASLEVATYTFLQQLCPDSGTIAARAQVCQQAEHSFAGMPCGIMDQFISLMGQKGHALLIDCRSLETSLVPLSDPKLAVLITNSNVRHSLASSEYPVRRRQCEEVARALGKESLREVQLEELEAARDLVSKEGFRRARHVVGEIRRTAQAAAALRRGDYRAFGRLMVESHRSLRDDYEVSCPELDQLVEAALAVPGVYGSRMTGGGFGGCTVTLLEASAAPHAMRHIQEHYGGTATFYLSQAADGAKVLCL
Redox cycling: generates H2O2 by redox cycling, flagging GALK artifacts | shares compounds with Pol eta inh-1 | Phenol red-HRP H2O2 redox cycling, absorbance 600 nm | Potency, µM (top dose mostly 115 µM), for inactives: at the highest dose activity change, negative = H2O2 signal, usual class: inhibitors | hit rate 40% among 150 | AID 2035
HEK293 tox: HEK-293 cytotoxicity, GALK inhibitor secondary. shares compounds with Pol eta inh-1. HEK-293 viability, ATP luminescence (CellTiter-Glo), 24/48 h. Potency, µM (series often up to 46.1 µM), inactives show at the highest dose activity change, negative = cytotoxicity, most hits filed as inhibitors. hit rate 10% among 170. AID 2547; also: potency is read from the fitted curve at half-maximal effect; % is scaled to controls: 0 for no effect and ±100 for the full control effect
Pol kappa inh-2: confirmation of human DNA polymerase kappa inhibitors. purified Pol-kappa, fluorescent strand-displacement substrate. AID 720501. Potency, µM, actives largely listed as inhibitors. hit rate 76% among 920. shares compounds with Pol eta inh-1; also: potency is read from the fitted curve at half-maximal effect
Pol eta inh-2: confirmation of human DNA polymerase eta inhibitors; shares compounds with Pol eta inh-1; Pol eta primer extension, TAMRA/BHQ fluorescence, 10 min; Potency, µM, usual class: inhibitors; hit rate 64% among 2,600; AID 720502; also: potency is read from the fitted curve at half-maximal effect
Active calls of the source: *; ? = inconclusive; . = not tested or not shown; [ ] = dose if it differs, or a comment. A selection: hits, their analogues and other compounds. The true share with any hit is near 2.4%. Calls follow the shape of the dose curve; as a rule, active = well fitted curve in the direction sought with a large enough effect; inconclusive = small, poorly fitted or top-dose-only effect, or another doubt; inactive = no such curve, though single readings can be large; an effect the other way counts as inactive or inconclusive.

SMILES | POLB inh | FEN1 inhibitor | WRN inhibitor | POLI inh | Pol eta inh-1 | Pol kappa inh-1 | Pol eta inh-2 | others
Clc1ccc2nc[nH]c2c1 | . | 18% | . | 11% | . | 5% | .
O=C(NC(Cc1ccccc1)C(=O)O)/C(=C\c1ccco1)NC(=O)c1ccco1 (stereo not drawn) | ? | 0% | -12% | 45% | -21% | -19% | .
O=C(NN=Cc1ccc(O)cc1)C(=O)NN=Cc1ccc(O)cc1 | . | 9% | 3% | 21% | -27% | 4% | .
C=CCc1cccc2cc(C(=O)Nc3ccccc3C(=O)O)c(=O)oc12 | ? | -6% | ? | ? | 45µM* | -40% | ?
CCOC(=O)c1c(Nc2ccc(OCC)cc2)nnc(-c2ccccc2)c1-c1ccccc1 | 8% | -3% | . | 7% | -10% | -15% | .
Cc1ccc(NC(=O)CSc2nc(-c3ccco3)nc3cc(=O)[nH]n23)c(Cl)c1 | 50µM* | -21% | -9%[11.6 µM] | 40µM* | 45µM* | ? | 48*
CCC(=O)Nc1ccc(NC(=O)CSc2nnc(-c3ccco3)n2CC)cc1 | ? | 4% | 2% | 91% | -3% | 5% | .
COC(=O)c1ccc(OCC2c3cc(OC)c(OC)cc3CCN2C(=O)c2ccccc2F)cc1 (stereo not drawn) | 16% | -7% | . | -3% | -16% | -4%[60.1 µM] | .
CCOc1ccccc1CNCc1c(C(=O)O)c(C)n(Cc2ccc(Cl)cc2)c1C | 16% | -10% | . | 23% | -3% | 5% | .
CN1C(=O)c2ccccc2NC(=O)[C@]12O[C@@H]2c1cccc(O)c1 | 45µM* | 2% | -25% | ? | 11µM* | 40µM* | 38*
CCCCc1ccc(NC(=O)COC(=O)c2ccccc2OCC(=O)Nc2ccc(Br)cc2)cc1 | . | 14% | . | 7% | . | -13% | .
O=C(O)CC(O)CC(O)/C=C/c1c(C2CC2)nc2ccccc2c1-c1ccc(F)cc1 (stereo not drawn) | . | . | . | . | . | 2%[60.1 µM] | .
CCS(=O)(=O)C1=NN2C(=N)/C(=C\c3ccc(OCCOc4cccc(OC)c4)c(OC)c3)C(=O)N=C2S1 | 50µM* | -2% | -33% | ? | 35µM* | -25% | ? | Pol kappa inh-2=?
CC(C)Sc1ncc(Cl)c(C(=O)N(Cc2ccc(N(C)C)cc2)C2CCS(=O)(=O)C2)n1 (stereo not drawn) | ? | -16% | . | ? | 79µM* | -22% | ? | Pol kappa inh-2=?
Cc1ccc(NC2=CC(=O)c3sc(C)nc3C2=O)cc1 | . | . | . | . | . | 3%[60.1 µM] | .
O=c1c2ccccc2nc2sc(Nc3ccc4c(c3)CCC4)nn12 | . | . | . | . | . | . | . | Pol kappa inh-2=38*
COc1ccc(/C=N\NC(=O)c2ccc([N+](=O)[O-])c(C)c2)cc1COc1ccccc1C(N)=O | ? | 79µM* | ? | 45% | -20% | -12% | . | Pol kappa inh-2=38*
O=C(CCc1nc2ccccc2c(=O)[nH]1)Nc1ccc(F)c([N+](=O)[O-])c1 | ? | 15% | -24% | 49% | ? | -35% | 67*
Cc1c(Cl)cnc(NC(=O)COC(=O)c2ccncc2)c1Cl | . | -2% | ? | 50µM* | 25µM* | -24% | . | Pol kappa inh-2=?
COc1cc(/C=C2\C(=N)N3N=C(S(=O)(=O)CC(C)C)SC3=NC2=O)ccc1OC(=O)c1ccco1 | -22% | . | . | . | . | . | . | GALK confirm=27µM*;Redox cycling=-4%;HEK293 tox=3%
CCOC(=O)c1ccc(/C=C2/C=C(c3ccccc3)N(c3ccc(Cl)c(C(=O)O)c3)C2=O)cc1 | 32µM* | -22% | 50µM* | ? | 20µM* | -17% | 60* | Pol kappa inh-2=?
O=C(COC(=O)c1ccccc1Nc1cccc(C(F)(F)F)c1)NCc1ccco1 | 40µM* | -7% | -30% | ? | 20µM* | ? | 67*
Cc1ccc2c(=O)cc(C(=O)Nc3c(C(=O)c4ccc(F)cc4)oc4ccccc34)oc2c1C | 17% | 4% | . | -11% | 7% | 10% | .
CC(=O)NC1=CC(=O)c2nonc2C1=O | . | -53% | . | -84% | . | ? | .
CC(C)OC(=O)c1c(NC(=O)C2c3ccccc3Oc3ccccc32)sc2c1CCCC2 | -2% | -9% | . | 0% | -11% | 8% | .
SMILES | POLB inh | FEN1 inhibitor | WRN inhibitor | POLI inh | Pol eta inh-1 | Pol kappa inh-1 | Pol eta inh-2 | others
COc1ccc(/C=C/C(=O)c2ccc(OC)cc2OC)c(OC)c1 | -20% | -11% | -12% | -9% | -14% | -6% | .
CCOC(=O)C(=O)Nc1nc(-c2ccc3c(c2)CCN3C(=O)C2CC2)c(C)s1 | -6% | -3% | 1% | -11% | 14µM* | -3% | ?
O=C(CSc1nc2c([nH]c3ccccc32)c(=O)n1-c1ccc(F)cc1)NC1CCCCC1 | 4% | 15% | . | -13% | 0% | -14%[60.1 µM] | .
O=C(COc1ccccc1)N/N=C/c1sc(=O)n(Cc2cccc(C(=O)O)c2)c1Cl | -12% | -5% | -7%[11.6 µM] | ? | 22µM* | -38% | 34*
CCCCCC(O)c1ccc([C@H]2CCC(=O)[C@@H]2CCCCCCC(=O)O)cc1 (stereo partly drawn) | . | . | . | . | . | -15%[60.1 µM] | .
Cc1cccc(Cn2cccc2CNS(=O)(=O)c2ccc(C)c(C)c2)c1 | -19% | -22% | . | -15% | -18% | -1%[60.1 µM] | .
Cc1ccc(C(=O)c2oc3ccccc3c2NC(=O)COc2ccccc2Cl)cc1 | -20% | 4% | . | 15% | -15% | 0% | .
COc1cc(-c2cnc3c(NC(C)=O)cc(-c4ccc(N5CCN(C)CC5)cc4)cn23)cc(OC)c1OC | . | . | -5% | . | . | . | .
